# The list is not random: actives were taken first. Their share in the collection is about 6.7%.
# T cruzi growth-1 – blocks T. cruzi growth in NIH3T3 culture; T. cruzi beta-gal in NIH3T3, GalScreen luminescence, 90 h; inhibition, % at 8.34 µM; actives 5.9% (n = 77,000);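 active = mean inhibition above about 93%, with at least 55% of replicates each passing it, limit read from the data, passing the limit was not always enough; inconclusive = only one of those two conditions holds; inactive = neither condition holds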
# Pf Dd2 growth – inhibitors of Plasmodium falciparum Dd2 growth; P. falciparum Dd2 growth, SYBR Green, 72 h; hits give low values; activity change, % at 10 µM; actives 2.3% (n = 94,000); in the data active = activity change below about -80%; inconclusive = no clear call, values can overlap the other calls
# C diff HTS – inhibitors of Clostridium difficile growth; Clostridium difficile clinical isolate growth, OD600, 24 h; hits give low values; actives 0.25% (n = 86,000); AID 1259249; growth activity, negative = inhibition, % at 16 µg/mL (by protocol);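 active = mean growth activity at or below -80% and every replicate also at or below -80%; inconclusive = mean at or below -80% but some replicate above -80%; inactive = mean growth activity above -80%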
# T cruzi growth-2 – inhibitors of T. cruzi proliferation | shares compounds with T cruzi growth-1 | T. cruzi beta-gal in NIH3T3, GalScreen luminescence, 90 h | inhibition, % at 8.35 µM | actives 72% (n = 5,600);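 active = mean replicate inhibition above about 95% and at least 55% of replicates individually reaching it, limit read from the data; inconclusive = only one of the two criteria is met; inactive = neither criterion is met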
# T cruzi growth-3 – inhibitors of T. cruzi proliferation | shares compounds with T cruzi growth-1 | T. cruzi beta-gal in NIH3T3, GalScreen luminescence, 90 h | inhibition, % at 2.09 µM | actives 21% (n = 5,600);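 active = mean inhibition above about 95%, with at least 55% of replicates also reaching it, limit read from the data; inconclusive = meets just one of the two conditions; inactive = meets neither condition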
# 3T3 cytotox – cytotoxicity in mouse NIH/3T3 fibroblasts; shares compounds with T cruzi growth-1; AID 651742; cytotoxicity (signal decrease), % at 8.35 µM; actives 14% (n = 5,600); NIH/3T3 viability, CellTiter-Glo ATP luminescence, 90 h;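 active = mean signal decrease across replicates above about 35% based on untreated-well scatter, with enough replicates individually passing, limit read from the data; inconclusive = no rule stated though some were filed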
# 3T3 cytotox 2 – cytotoxicity in mouse NIH/3T3 fibroblasts; shares compounds with T cruzi growth-1; inhibition, % at 24.9 µM; AID 651744; actives 56% (n = 5,600); NIH/3T3 viability, CellTiter-Glo ATP luminescence, 90 h;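 active = mean loss of cell viability signal at or above a set limit, and enough replicates individually reaching it; inconclusive = meets only the mean limit or only the replicate share; inactive = meets neither condition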
# Numbers stand for hits; - = inactive; ? = inconclusive; . = no result given.
SMILES,T cruzi growth-1,Pf Dd2 growth,C diff HTS,T cruzi growth-2,T cruzi growth-3,3T3 cytotox,3T3 cytotox 2
CCS(=O)(=O)Nc1ccc2c(c1)C(=O)N(C)C[C@H](OC)[C@@H](C)CN(C(C)=O)[C@H](C)CO2,-,-,-,.,.,.,.
COc1ccc(NC(=O)Nc2ccc3c(c2)CC(=O)N([C@@H](C)CO)C[C@@H](C)[C@H](CN(C)CC2CCCCC2)O3)cc1,120,-90,-,99,-,-,104
C[C@@H]1CN([C@@H](C)CO)C(=O)c2cccc(N(C)C)c2O[C@H]1CN(C)Cc1ccc(C(F)(F)F)cc1,-,-,-,.,.,.,.
C[C@@H]1CN([C@@H](C)CO)S(=O)(=O)c2ccc(-c3ccccc3)cc2O[C@@H]1CN(C)C(=O)c1ccc2c(c1)OCO2,.,-,-,.,.,.,.
O=C(C[C@@H]1CC[C@H]2[C@@H](COC[C@@H](O)CN2CC2CCCCC2)O1)NCc1ccc(F)cc1,-,.,-,.,.,.,.
Cc1ccc(S(=O)(=O)N(C)C[C@@H]2Oc3ccc(NC(=O)Cc4cn(C)c5ccccc45)cc3C(=O)N([C@H](C)CO)C[C@H]2C)cc1,-,-,-,.,.,.,.
C[C@@H]1CCCCO[C@@H](CN(C)C(=O)Nc2cccc3ccccc23)[C@H](C)CN([C@@H](C)CO)C(=O)c2cc(NC(=O)Nc3ccc(C(F)(F)F)cc3)ccc2O1,-,-,-,.,.,.,.
C[C@@H]1CCCCO[C@H](CN(C)C(=O)Nc2ccc(C(F)(F)F)cc2)[C@H](C)CN([C@H](C)CO)C(=O)c2cc(NC(=O)Cc3ccccc3)ccc2O1,?,-85.7,-,109.5,106.6,-,56.2
COc1cccc(S(=O)(=O)N(C)C[C@H]2Oc3cc(C#CCN(C)C)ccc3S(=O)(=O)N([C@@H](C)CO)C[C@@H]2C)c1,108.2,-,-,113.5,-,-,-
C[C@@H]1CN([C@@H](C)CO)C(=O)c2cc(NS(=O)(=O)c3cn(C)cn3)ccc2O[C@@H](C)CCCCO[C@H]1CN(C)S(=O)(=O)c1ccc(F)cc1,.,-,-,.,.,.,.
O=C(C[C@@H]1CC[C@H]2[C@@H](COC[C@@H](O)CN2Cc2cccc(F)c2)O1)NCCc1ccncc1,-,-,.,.,.,.,.
CCCNC(=O)N1[C@@H](C#N)[C@H](c2ccc(C#Cc3cccc(F)c3)cc2)[C@@H]1CO,?,-,-,99.0,-,-,?
CC(C)CC#Cc1ccc2c(c1)O[C@@H](CN(C)S(=O)(=O)c1cccc(F)c1)[C@H](C)CN([C@@H](C)CO)S2(=O)=O,110,?,-,?,115,-,68
CCCC#Cc1ccc([C@@H]2[C@H](CO)N3CCCCN(Cc4cncnc4)C[C@@H]23)cc1,-,-,-,.,.,.,.
N#Cc1ccc(-c2ccc([C@@H]3[C@@H](CO)N4CCCCN(S(=O)(=O)c5ccccc5)C[C@H]34)cc2)cc1,-,-,-,.,.,.,.
COc1ccc(-c2cnc3c(c2)C(=O)N([C@H](C)CO)C[C@H](C)[C@@H](CN(C)C(=O)Cc2ccncc2)O3)cc1,112,-,-,-,-,-,-
CCCNC(=O)[C@H]1[C@H](CO)[C@H]2Cn3c(cccc3=O)[C@@H]1N2C(=O)Nc1cc(F)ccc1F,101,-,-,?,-,-,-
O=C(C[C@@H]1C[C@@H]2c3cc(NC(=O)CC4CC4)ccc3O[C@@H]2[C@@H](CO)O1)NCc1cccnc1,99.9,-,-,112.9,-,-,-
C[C@H](CO)N1C[C@H](C)[C@H](CN(C)C(=O)Nc2cccc3ccccc23)Oc2ccc(NC(=O)Nc3cccc4ccccc34)cc2CC1=O,-,-,-,.,.,.,.
Cc1ccccc1S(=O)(=O)N1CCCCN2[C@H](CO)[C@@H](c3ccc(-c4cccnc4)cc3)[C@@H]2C1,-,-,-,.,.,.,.
COc1cccc(S(=O)(=O)N(C)C[C@H]2Oc3cc(C#CCC(C)C)ccc3S(=O)(=O)N([C@H](C)CO)C[C@H]2C)c1,?,-,-,97.4,115.2,-,74.2
COc1ccccc1C#Cc1ccc([C@H]2[C@H](C#N)N(C(=O)C3CCCCC3)[C@H]2CO)cc1,.,-,-,.,.,.,.
C[C@@H]1CN([C@@H](C)CO)C(=O)c2cccc(N(C)C)c2O[C@@H]1CN(C)Cc1ccc(C(F)(F)F)cc1,104,-,-,-,-,-,?
COCC(=O)Nc1ccc2c(c1)[C@H]1C[C@H](CC(=O)N3CCCCC3)O[C@@H](CO)[C@H]1O2,-,-,-,.,.,.,.
CN(C)C(=O)C[C@H]1CC[C@H](NS(=O)(=O)c2ccccc2)[C@@H](CO)O1,-,-,.,.,.,.,.
SMILES,T cruzi growth-1,Pf Dd2 growth,C diff HTS,T cruzi growth-2,T cruzi growth-3,3T3 cytotox,3T3 cytotox 2
O=C(NCC[C@H]1CC[C@@H](NC(=O)C2CC2)[C@@H](CO)O1)c1ccc(F)cc1,.,.,-,.,.,.,.
CCCC#Cc1ccc2c(c1)O[C@H](CN(C)S(=O)(=O)c1cccc(OC)c1)[C@H](C)CN([C@H](C)CO)S2(=O)=O,120.7,-,-,103.5,98.3,-,24.9
Cc1noc(C)c1NC(=O)Nc1ccc2c(c1)C(=O)N([C@@H](C)CO)C[C@@H](C)[C@H](CN(C)Cc1ccc(C(F)(F)F)cc1)OCCCC[C@H](C)O2,-,-,-,.,.,.,.
C[C@@H](NC(=O)C[C@H]1C=C[C@H](NC(=O)C2CC2)[C@@H](CO)O1)c1ccccc1,.,-,-,.,.,.,.
CCCN(C)C[C@@H]1OCCCC[C@@H](C)Oc2ccc(NC(=O)C3CCCCC3)cc2C(=O)N([C@@H](C)CO)C[C@@H]1C,-,-,-,.,.,.,.
C[C@H](CO)N1C[C@H](C)[C@H](CN(C)C(=O)Nc2ccc(F)cc2)OCCCC[C@H](C)Oc2ccc(NS(C)(=O)=O)cc2C1=O,-,-,-,.,.,.,.
C[C@@H]1CN([C@H](C)CO)C(=O)Cc2cc(NC(=O)Nc3cccc4ccccc34)ccc2O[C@H]1CN(C)Cc1ccccc1,-,-,-,.,.,.,.
O=C(C1CCOCC1)N1CC[C@@H]2[C@@H](CO)Nc3ccc(-c4cccc(F)c4)cc3[C@@H]21,-,-,-,.,.,.,.
CCCN(C)C[C@H]1Oc2cc(-c3ccccc3F)ccc2S(=O)(=O)N([C@H](C)CO)C[C@H]1C,-,-,-,.,.,.,.
CCCC#Cc1ccc([C@@H]2[C@@H](CO)N3CCCCN(S(=O)(=O)CC)C[C@H]23)cc1,-,-,-,.,.,.,.
O=S(=O)(c1ccc(-c2ccccc2)cc1)N1C[C@@H]2N[C@H](C1)C2c1ccc(-c2cncnc2)cc1 (some centres undefined),.,-,-,.,.,.,.
C[C@H](CO)N1C[C@H](C)[C@H](CN(C)C(=O)Nc2cccc3ccccc23)OCCCC[C@H](C)Oc2ccc(NC(=O)Nc3ccccc3)cc2C1=O,-,-,-,.,.,.,.
C[C@@H]1CN([C@H](C)CO)C(=O)c2cc(NC(=O)Nc3cccc4ccccc34)ccc2O[C@@H]1CN(C)S(=O)(=O)c1ccc(Cl)cc1,98,-,-,107,-,-,49
CC(=O)N1[C@@H]2c3ccc(-c4ccccc4)c(=O)n3C[C@@H]2[C@@H](CO)[C@@H]1C(=O)NCc1ccccc1Cl,-,-,-,.,.,.,.
C[C@@H]1CCCCO[C@H](CN(C)C(=O)Nc2ccc(F)cc2)[C@H](C)CN([C@H](C)CO)C(=O)c2cc(NC(=O)Nc3ccc(C(F)(F)F)cc3)ccc2O1,-,-,-,.,.,.,.
CC(=O)N1CC2(C1)[C@H](c1ccc(-c3ccc(C#N)cc3)cc1)[C@@H](CO)N2C(C)=O,.,-,-,.,.,.,.

# Bioassay records: PubChem, Broad Institute
